Our source for the Potency values is PubChem BioAssay (NCATS).

Results filed as inconclusive are left out. Calls of active or inactive are those of the source. Calls follow the shape of the dose curve; as a rule, active = well fitted curve in the direction sought with a large enough effect; inconclusive = small, poorly fitted or top-dose-only effect, or another doubt; inactive = no such curve, though single readings can be large; an effect the other way counts as inactive or inconclusive.

Assay [1] can be described thus: BET inhibitor-based combinations targeting novel dependencies in MECOM-rearranged (r) AML: OCI-AML3 cell line (AID 2202232). Also: nearly all actives have a fitted effect of over 35% in size. Also: potency is read from the fitted curve at half-maximal effect. As to conditions: CellTiter-Glo luminescence, 48 h; Potency: OCI-AML3 viability; series mostly up to 46 µM. An outline of the steps:
(§1)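 Luminescent ATP readout (CellTiter-Glo) after 48 hr drug exposure gives viability. Curves span 11 concentrations and are normalized to DMSO and empty wells. Activity is reported as area under the curve and its Z-transform within each cell line.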
For orientation: Cellular ATP, detected with luciferase, serves as a proxy for viable cell number.

The nature of assay [2]: BET inhibitor-based combinations targeting novel dependencies in MECOM-rearranged (r) AML: MV-4-11 cell line (AID 2202233). Also: potency is read from the fitted curve at half-maximal effect; nearly all actives have a fitted effect of over 45% in size. As to conditions: MV-4-11 AML viability, CellTiter-Glo luminescence, 48 h; series mostly up to 46 µM. An outline of the steps: (§2)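 Luminescent ATP readout (CellTiter-Glo, 15 min at room temperature) after 48 hr drug exposure gave viability. Dose-response curves, normalized to DMSO and empty-well controls, were summarized as area under the curve and its mean-centred Z-score.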

A short description of assay [3]: BET inhibitor-based combinations targeting novel dependencies in MECOM-rearranged (r) AML: AML-191 cell line (AID 2202236; also: nearly all actives have a fitted effect of over 35% in size; also: potency is read from the fitted curve at half-maximal effect). As to conditions: AML-191 viability, CellTiter-Glo luminescence, 48 h; series mostly up to 46 µM. The essentials:
as §1

The nature of assay [4]: BET inhibitor-based combinations targeting novel dependencies in MECOM-rearranged (r) AML: AML-194 cell line (AID 2202237; also: nearly all actives have a fitted effect of over 40% in size; also: potency is read from the fitted curve at half-maximal effect). As to conditions: AML-194 (MECOM-r AML) viability, CellTiter-Glo, 48 h; series mostly up to 46 µM. The essentials: as §1
Assay [5] in a line: BET inhibitor-based combinations targeting novel dependencies in MECOM-rearranged (r) AML: UCSD-AML1 cell line (AID 2202235). Also: nearly all actives have a fitted effect of over 40% in size. The following applies: UCSD-AML1 AML cells viability, CellTiter-Glo, 48 h; series mostly up to 46 µM. The essentials: as §2
Assay [6] in a line: BET inhibitor-based combinations targeting novel dependencies in MECOM-rearranged (r) AML: HNT-34 cell line (AID 2202234). Also: potency is read from the fitted curve at half-maximal effect; nearly all actives have a fitted effect of over 35% in size. As to conditions: HNT-34 AML viability, CellTiter-Glo luminescence, 48 h; series mostly up to 46 µM. An outline of the steps:
as §2

As to `O=C(NC1CC1)c1cccc(-c2ccc3c(NC(=O)C4CC4)n[nH]c3c2)c1`, the Potency is 10.5 µM (active) in assay [1], 8.33 µM (active) in assay [2], 2.95 µM (active) in assay [3] and 4.68 µM (active) in assay [4].
Take `COC(=O)C1=C(C)NC(c2ncc(F)cc2F)=N[C@@H]1c1ccc(F)cc1Cl`: the Potency entry in assay [1], in assay [5], in assay [3] and in assay [4] was “inactive” each time.
Regarding `O=c1cc(-c2ccc(O)c(O)c2)oc2cc(O)cc(O)c12`, in assay [2], the Potency is 8.33 µM (active).
The same measure, in the same setting: the result for `CO[C@H]1/C=C/O[C@@]2(C)Oc3c(C)c(O)c4c(O)c(c(/C=N\N5CCN(C6CCCC6)CC5)c(O)c4c3C2=O)NC(=O)/C(C)=C\C=C\[C@H](C)[C@H](O)[C@@H](C)[C@@H](O)[C@@H](C)[C@H](OC(C)=O)[C@@H]1C` reads 23.5 µM (active).
Consider `CN1CCN(C(=O)c2ccc(-c3ccc4c(C=O)c(O)ccc4c3)s2)CC1`, for which the Potency was 26.3 µM (active) in assay [1] and 16.6 µM (active) in assay [6].
Take `COC(=O)C1=C(C)NC(c2ncc(F)cc2F)=N[C@H]1c1ccc(F)cc1Cl`: the Potency in assay [2] was 18.6 µM (active).
For the molecule `C/C(O)=C(\C#N)C(=O)Nc1ccc(C(F)(F)F)cc1`, the Potency in assay [1] was 9.34 µM (active); in assay [6] it was 14.8 µM (active). Further, the Potency result in assay [5] is “inactive”.
In the case of `N#C/C(=C(/N)Sc1ccc(N)cc1)c1ccccc1C(F)(F)F`, the Potency in assay [1] was 7.42 µM (active); in assay [2], 18.6 µM (active); in assay [3] it was 5.9 µM (active); in assay [4], 16.6 µM (active).
As for `NS(=O)(=O)c1ccc(NC(=S)N2CCN(C/C=C/c3ccccc3)CC2)cc1`, the Potency was 20.9 µM (active) in assay [1] and 18.6 µM (active) in assay [6]. The Potency entry in assay [5] and in assay [4] was “inactive” throughout.
Turning to `CC(C)c1cnn2c(NCc3ccccc3)cc(NCCCCCCN)nc12`, the Potency in assay [2] is 18.6 µM (active).
